Assay [1] addresses Cytochrome P450 1A2 (Homo sapiens) (UniProt P05177). As to the kind of experiment: p450-cyp1a2 (AID 410; calls by dose curve; note: potency is the fitted concentration of half-maximal effect). In outline:
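Human CYP1A2 (20nM) demethylated Luciferin-ME at its Km (100uM) in 100mM KPO4. After 10 min compound preincubation, NADPH regeneration ran the reaction 60 min at room temperature. Luciferin was read by luminescence, normalized to 57 uM furafylline.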

Assay [2] in a line: Stat Signaling Pathway (AID 446; active = well fitted curve in either direction with a large enough effect, not every such curve was filed as active;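 note: ME-180 cervical cancer cells given 40 pM IL-6 alongside compound; SIE-controlled beta-lactamase reporter measured as 460/530 nm FRET emission ratio; % is set by controls: 0 for no effect and ±100 for the full control effect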). In outline: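 Reporter line: ME-180 cervical carcinoma, SIE-beta-lactamase. Treatment: compound with 40 pM IL-6, 5 hrs, 37 C, in low-serum OPTI-MEM with 10 mM HEPES pH 7.3. Detection: 460/530 nm fluorescence.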
Assay [3] addresses Glucocorticoid receptor (Homo sapiens) (UniProt P04150). The assay is described as follows: GR-GFP Redistribution (AID 450;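 active = compounds whose dose series gives a full or clear partial fitted curve of increased nuclear translocation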; note: potency is the fitted concentration of half-maximal effect). As to conditions: U2OS GR-GFP nuclear translocation, laser cytometry, 2 h.
The target is the same in assay [4]. The assay is described as follows: GR-EFC Redistribution (AID 451; calls by dose curve; note: potency is the fitted concentration of half-maximal effect). The settings on record: CHO-K1 GR-EFC translocation, beta-gal luminescence, 2 h. Put shortly:
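CHO-K1 cells expressing nuclear EA and GR-ED fragments of b-gal; compounds titrated up to 46 uM final, 2 h at 37 C. GR nuclear translocation read as complemented b-gal luminescence after 1 h RT detection.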

The target in assay [5] is 3',5'-cyclic-AMP phosphodiesterase 4B (Homo sapiens) (UniProt Q07343). The assay is described as follows: qHTS Assay for Inhibitors of PDE-IV (AID 607; active = well fitted activation curve with a large enough effect in the main read-out, with a control signal flat, not every such curve was filed as active; note: % of control where 0% means no effect). Put shortly:
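Cell-based read-out of cAMP via a modified cyclic nucleotide-gated channel and membrane potential dye (535/590 nm) in HEK293 cells expressing PDE4 endogenously. Compounds tested up to 22.9 uM final; 100 uM RO 20-1724 reference.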

In assay [6] the target is Guanine nucleotide-binding protein G(i) subunit alpha-1 (Homo sapiens) (UniProt P63096). As to the kind of experiment: qHTS Assay for Inhibitors of RGS12 GoLoco Motif Activity (Green Fluorophore) (AID 879).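 Note: 0% = labeled peptide with Gαi1 and full inhibition = labeled peptide alone without protein; negative values mean loss of peptide binding seen as reduced polarization.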 Put shortly: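 Fluorescence polarization assay: 50 nM Gαi1 with 10 nM FITC-labeled RGS12 GoLoco peptide in 10 mM Tris pH 7.5, 150 mM NaCl, 0.1 mM GDP, 0.05% NP40, 10 min at room temperature with compound.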

In assay [7] the target is Cytochrome P450 3A4 (Homo sapiens) (UniProt P08684). As to the kind of experiment: qHTS Assay for Activators of Cytochrome P450 3A4 (AID 885). Note: nearly all actives have a fitted effect of over 65% in size. In outline:
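Signal was normalized against complete inhibition by 57 uM ketoconazole. The reaction used 20nM CYP3A4 with 25uM Luciferin-PPXE, 10-min compound preincubation and a 60-min NADPH-supported step at RT.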

Assay [8] in a line: qHTS Assay for Identification of Small Molecule Antagonists for Thrombopoietin (TPO) Signaling Pathway (AID 918). Note: potency is the fitted concentration of half-maximal effect; nearly all actives have a fitted effect of over 60% in size. As to conditions: TPO-dependent cell signaling reporter, antagonist mode. In outline:
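Murine Ba/F3 cells stably expressing human TPO receptor and a Glycoprotein IIb promoter–luciferase reporter were IL-3-starved overnight, treated with compounds plus TPO (26 pM final, its EC50) for 24 hrs at 37 C, then read by luminescence.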

Assay [9] concerns the target Pyruvate kinase (Leishmania mexicana) (UniProt Q27686). The assay is described as follows: qHTS Validation Assay for Inhibitors of Leishmania Mexicana Pyruvate Kinase (AID 945).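 Note: 0% = DMSO only neutral control wells.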 In outline: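 Mutant LmPYK (E451W), 0.2 nM, plus 0.5 mM PEP and 0.1 mM ADP in 50 mM imidazole pH 7.2 containing 0.01% Tween 20 and 0.05% BSA. Incubated 1 h at room temperature; luminescence via PKLight, normalized to DMSO.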

Assay [10] has as its target Pyruvate kinase PKM (Homo sapiens) (UniProt P14618). As to the kind of experiment: qHTS Assay for Activators of Human Muscle Pyruvate Kinase (AID 954; active = well fitted curve in the direction sought with a large enough effect, not every such curve was filed as active;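 note: 0% = uninhibited enzyme and -100% = no enzyme or full thiadiazolimine inhibition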). Put shortly: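 Human PKM2 activity is measured as ATP generation, detected by luciferase-coupled luminescence. The enzyme (0.1 nM) acts on 0.5 mM PEP and 0.1 mM ADP for 1 h at ambient temperature; data are normalized to uninhibited and full-inhibition wells.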

Assay [11] addresses Alpha-galactosidase A (Homo sapiens) (UniProt P06280). The assay is described as follows: Counterscreen for Glucocerebrosidase Inhibitors: qHTS Assay for Human alpha-Galactosidase at pH 4.5 (AID 992). Note: 0% is about no effect. Put shortly:
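Quantitative HTS: compounds tested from 0.7 nM up to 77 uM against 2 nM enzyme with 80 uM 4-MU alpha-D-galactopyranoside. The 20 min room-temperature reaction is stopped with 1M NaOH/1M glycine, pH 10.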

Assay [12] addresses alpha-glucosidase (Oryza sativa, rice) (UniProt Q653V4). As to the kind of experiment: Counterscreen for Glucocerebrosidase Inhibitors: qHTS Assay for Rice alpha-Glucosidase at pH 5.0 (AID 997).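 Note: 0% = full activity with enzyme and -100% = basal without enzyme.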 In outline: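 Rice alpha-glucosidase (4 nM final) with 400 uM 4-methylumbelliferyl-alpha-D-glucopyranoside in citrate buffer pH 5.0, 20 min at room temperature, stopped at pH 10; fluorescence 365/440 nm, compounds 0.7 nM–77 uM, AC50 from Hill fits.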

Assay [13] is described as follows: Counterscreen for APE1 Inhibitors: Fluorescent Dye Displacement Validation Assay (AID 1707).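 Note: plate controls were ThO with dsDNA and no compound for no effect and ThO without dsDNA for full effect.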 In outline:
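Compounds are scored by their ability to displace Thiazole Orange (250 nM) from a 50 nM TAMRA-tagged duplex bearing a tetrahydrofuran abasic site. Buffer is 50 mM Tris-HCl pH7.5, 50mM NaCl, 2 mM MgCl2, 0.01% Tween-20.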

Assay [14] can be described thus: qHTS for differential inhibitors of proliferation of Plasmodium falciparum line 7G8 (AID 1815).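 Note: potency is the fitted concentration of half-maximal effect; parasite growth measured after three days of incubation.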
Assay [15] is described as follows: qHTS for differential inhibitors of proliferation of Plasmodium falciparum line GB4 (AID 1816).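 Note: potency is the fitted concentration of half-maximal effect; parasite growth measured after 72 h incubation.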 As to conditions: Potency: Plasmodium falciparum GB4 proliferation inhibition.
A short description of assay [16]: qHTS for differential inhibitors of proliferation of Plasmodium falciparum line D10 (AID 1877).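 Note: potency is the fitted concentration of half-maximal effect; parasites grown with compound for 72 h before DNA staining.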
Assay [17] is described as follows: qHTS for differential inhibitors of proliferation of Plasmodium falciparum line W2 (AID 1883).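 Note: potency is the fitted concentration of half-maximal effect; parasites grown with compound for 72 h before lysis and staining.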 The settings on record: Potency: Plasmodium falciparum W2 proliferation inhibition.
A short description of assay [18]: qHTS for differential inhibitors of proliferation of Plasmodium falciparum line HB3 (AID 1886).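 Note: potency is the fitted concentration of half-maximal effect; parasites grown with compound for 72 h before SYBR Green readout.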 The settings on record: Potency: Plasmodium falciparum HB3 proliferation inhibition.
The target in assay [19] is ATP-dependent DNA helicase Q1 (Homo sapiens) (UniProt P46063). As to the kind of experiment: qHTS Validation Assay for Inhibitors of RecQ-Like Dna Helicase 1 (RECQ1) (AID 2353).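 Note: plate controls were DMSO vehicle for no effect and enzyme-free control for full effect.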 Put shortly:
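50 nM RECQ1T1 preincubated 15 min with compound in Tris pH 8.0 buffer with MgCl2, DTT, Tween-20 and 2.5 ug/ml poly(dI-dC); started with 200 nM TAMRA/BHQ-2 forked duplex and 2 mM ATP. Unwinding read as fluorescence (525/598 nm), two reads 2 h apart.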

Assay [20] addresses M-phase phosphoprotein 8 (Homo sapiens) (UniProt Q99549). The assay is described as follows: qHTS Validation Assay for Inhibitors for MPP8 Chromodomain Interactions with Methylated Histone Tails (AID 488949).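 Note: 50 nM MPP8 with 50 nM peptide preformed then compounds added for 30 min; AlphaScreen signal from MPP8 chromodomain bound to biotinylated H3K9me3 peptide; top concentration of the series differs between compounds; % is set by controls: 0 for no effect and ±100 for the full control effect; nearly all actives have a fitted effect of over 55% in size.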 Put shortly:
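Chemiluminescent proximity assay: histidine-tag capture via nickel acceptor beads, biotin peptide via streptavidin donor beads. Protein and peptide each at 50 nM, pH 7.4, with 30 min incubations at room temperature for complex formation, compound exposure and bead binding.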

Assay [21] has as its target Thyrotropin receptor (Homo sapiens) (UniProt P16473). As to the kind of experiment: qHTS Assay for Antagonists of the Thyroid Stimulating Hormone Receptor (AID 488980). Note: 0% is about no effect. In outline: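 Inhibition of TSH-stimulated cAMP accumulation was quantified by homogeneous time-resolved FRET in TSHR-transfected HEK293 cells. Agonist: TSH, 4 nM final (EC80).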
Assay [22] deals with Thyrotropin-releasing hormone receptor (Homo sapiens) (UniProt P34981). As to the kind of experiment: qHTS for Small Molecule Agonists and Allosteric Enhancers of Human TRH Receptor: Validation Screen for Agonists (AID 493127;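 active = calcium activation more than 3 SD above the typical response in the agonist read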;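 note: intracellular calcium rise by fluo-8 fluorescence before TRH EC20 addition; 0% is about no effect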). As to conditions: TRH receptor agonist cell assay; at 2 µM; stronger effect = higher value. Put shortly: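 TRHR-expressing cells were plated overnight in serum-containing medium, then loaded with fluo-8 calcium dye at room temperature for 30 min–1.5 h. After a 10 s baseline, compound was pin-transferred and calcium fluorescence (ex 480/em 530) read kinetically for agonist response.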

For assay [23], the target named is Galactokinase (Homo sapiens) (UniProt P51570). As to the kind of experiment: qHTS Validation Assay for Inhibitors of Human Galactokinase (GALK) (AID 493189). Note: 0% is about no effect. Put shortly: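 Enzyme activity is inferred from ATP consumption: human GALK phosphorylates galactose (100 uM) using 35 uM ATP for 1 h at room temperature, and luciferase-based Kinase-Glo Plus reports unconsumed ATP.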

Assay [24] addresses Voltage-gated inwardly rectifying potassium channel KCNH2 (Homo sapiens) (UniProt Q12809). The assay is described as follows: qHTS Assay for Small Molecule Inhibitors of the Human hERG Channel Activity (AID 588834).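 Note: potency is the fitted concentration of half-maximal effect; lower thallium flux fluorescence means stronger hERG block; nearly all actives have a fitted effect of over 50% in size.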 In outline:
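Blockade is seen as reduced FluxOR thallium-flux fluorescence in U2OS cells expressing hERG from a BacMam construct, in Opti-MEM with 2% FCS. Concentration-response data fitted to the Hill equation for AC50.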

Assay [25] addresses Catechol O-methyltransferase (Homo sapiens) (UniProt P21964). As to the kind of experiment: Confirmatory Screen for Target Class Profiling of Small Molecule Inhibitors of Methyltransferases (AID 1745852; calls by dose curve; note: potency is the fitted concentration of half-maximal effect; for activity change, negative = inhibition: % is set by controls: 0 for no effect and ±100 for the full control effect). As to conditions: MTase-Glo luminescence, SAH detection, recombinant enzyme; measured here: COMT max response; stronger effect = lower value.
In assay [26] the target is Guanidinoacetate N-methyltransferase (Homo sapiens) (UniProt Q14353). The description is as above. As to conditions: activity change, negative = inhibition: at 57.3 µM (top of the series) unless noted.
The target in assay [27] is Nicotinamide N-methyltransferase (Homo sapiens) (UniProt P40261). The assay is described as above. The settings on record: MTase-Glo luminescence, SAH detection, recombinant enzyme; measured here: NNMT max response; stronger effect = lower value.
Assay [28] has as its target Phenylethanolamine N-methyltransferase (Homo sapiens) (UniProt P11086). The assay is described as above. The settings on record: MTase-Glo luminescence, SAH detection, recombinant enzyme; measured here: PNMT max response; stronger effect = lower value.

Molecules are shown by their SMILES. Records with an inconclusive call do not appear. The source made the active and inactive calls. Unless noted, calls come from the whole dose curve; as a rule, active = well fitted curve in the direction sought with a large enough effect; inconclusive = small, poorly fitted or top-dose-only effect, or another doubt; inactive = no such curve, though single readings can be large; an effect the other way counts as inactive or inconclusive. Some results are limits rather than exact numbers.

Chain of Catechol O-methyltransferase (Homo sapiens) (P21964 whole entry, looked up): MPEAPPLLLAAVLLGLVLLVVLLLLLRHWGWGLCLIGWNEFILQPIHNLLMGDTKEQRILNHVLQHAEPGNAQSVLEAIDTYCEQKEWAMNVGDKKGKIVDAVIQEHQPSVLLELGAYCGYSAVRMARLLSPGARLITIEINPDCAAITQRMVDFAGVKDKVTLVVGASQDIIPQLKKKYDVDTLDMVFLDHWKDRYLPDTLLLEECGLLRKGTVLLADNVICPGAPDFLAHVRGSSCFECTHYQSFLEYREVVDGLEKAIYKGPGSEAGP
Chain of Nicotinamide N-methyltransferase (Homo sapiens) (P40261 whole entry, looked up): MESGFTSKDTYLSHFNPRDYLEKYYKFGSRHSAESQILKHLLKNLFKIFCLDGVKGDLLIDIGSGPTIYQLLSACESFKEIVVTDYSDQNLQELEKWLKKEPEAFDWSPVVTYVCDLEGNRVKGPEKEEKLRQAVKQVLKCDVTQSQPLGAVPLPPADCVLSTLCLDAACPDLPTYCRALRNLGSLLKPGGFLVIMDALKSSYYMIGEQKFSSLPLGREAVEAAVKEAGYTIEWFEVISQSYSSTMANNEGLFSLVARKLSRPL
Chain of Phenylethanolamine N-methyltransferase (Homo sapiens) (P11086 whole entry, looked up): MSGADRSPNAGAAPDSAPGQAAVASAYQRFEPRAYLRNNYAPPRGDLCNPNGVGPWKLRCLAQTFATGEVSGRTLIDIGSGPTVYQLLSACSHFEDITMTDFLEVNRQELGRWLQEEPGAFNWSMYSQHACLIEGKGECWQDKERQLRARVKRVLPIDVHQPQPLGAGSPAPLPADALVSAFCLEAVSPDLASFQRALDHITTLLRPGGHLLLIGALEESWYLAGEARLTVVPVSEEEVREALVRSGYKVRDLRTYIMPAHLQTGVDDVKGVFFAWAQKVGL
Chain of Glucocorticoid receptor (Homo sapiens) (P04150 whole entry, looked up): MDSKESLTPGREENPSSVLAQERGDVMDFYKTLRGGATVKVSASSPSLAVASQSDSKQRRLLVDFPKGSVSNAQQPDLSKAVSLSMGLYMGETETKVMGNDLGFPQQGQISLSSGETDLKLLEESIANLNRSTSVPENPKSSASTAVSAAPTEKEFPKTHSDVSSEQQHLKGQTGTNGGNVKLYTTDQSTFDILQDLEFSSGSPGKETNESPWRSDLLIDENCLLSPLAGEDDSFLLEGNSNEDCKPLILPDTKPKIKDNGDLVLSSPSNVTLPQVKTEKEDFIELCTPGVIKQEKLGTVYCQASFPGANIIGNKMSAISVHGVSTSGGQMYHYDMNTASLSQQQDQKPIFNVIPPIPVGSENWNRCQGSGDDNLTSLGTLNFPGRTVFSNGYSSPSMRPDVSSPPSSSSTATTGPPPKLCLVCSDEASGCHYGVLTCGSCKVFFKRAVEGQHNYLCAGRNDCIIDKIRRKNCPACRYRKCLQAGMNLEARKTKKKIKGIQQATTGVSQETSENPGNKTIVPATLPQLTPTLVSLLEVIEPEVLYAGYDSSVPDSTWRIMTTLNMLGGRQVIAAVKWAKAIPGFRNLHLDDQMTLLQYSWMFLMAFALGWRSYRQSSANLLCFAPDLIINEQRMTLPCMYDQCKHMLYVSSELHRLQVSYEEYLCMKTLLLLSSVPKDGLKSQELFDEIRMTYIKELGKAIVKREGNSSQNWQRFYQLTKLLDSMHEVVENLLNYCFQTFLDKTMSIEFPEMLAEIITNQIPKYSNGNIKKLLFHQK
Chain of Pyruvate kinase (Leishmania mexicana) (Q27686 2-499 E452W): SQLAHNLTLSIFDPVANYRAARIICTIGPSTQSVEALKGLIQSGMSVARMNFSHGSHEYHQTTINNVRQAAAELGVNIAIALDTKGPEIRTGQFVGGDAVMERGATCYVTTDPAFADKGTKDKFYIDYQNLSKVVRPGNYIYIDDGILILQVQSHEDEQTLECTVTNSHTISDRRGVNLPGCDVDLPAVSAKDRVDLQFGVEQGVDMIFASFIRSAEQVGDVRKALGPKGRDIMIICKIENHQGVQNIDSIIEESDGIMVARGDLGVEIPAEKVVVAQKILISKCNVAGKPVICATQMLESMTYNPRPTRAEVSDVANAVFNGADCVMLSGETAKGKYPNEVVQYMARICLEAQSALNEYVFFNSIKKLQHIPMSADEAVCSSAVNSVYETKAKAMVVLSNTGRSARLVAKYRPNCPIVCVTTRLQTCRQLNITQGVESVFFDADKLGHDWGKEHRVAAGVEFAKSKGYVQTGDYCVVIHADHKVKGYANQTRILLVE
Chain of ATP-dependent DNA helicase Q1 (Homo sapiens) (P46063 whole entry, looked up): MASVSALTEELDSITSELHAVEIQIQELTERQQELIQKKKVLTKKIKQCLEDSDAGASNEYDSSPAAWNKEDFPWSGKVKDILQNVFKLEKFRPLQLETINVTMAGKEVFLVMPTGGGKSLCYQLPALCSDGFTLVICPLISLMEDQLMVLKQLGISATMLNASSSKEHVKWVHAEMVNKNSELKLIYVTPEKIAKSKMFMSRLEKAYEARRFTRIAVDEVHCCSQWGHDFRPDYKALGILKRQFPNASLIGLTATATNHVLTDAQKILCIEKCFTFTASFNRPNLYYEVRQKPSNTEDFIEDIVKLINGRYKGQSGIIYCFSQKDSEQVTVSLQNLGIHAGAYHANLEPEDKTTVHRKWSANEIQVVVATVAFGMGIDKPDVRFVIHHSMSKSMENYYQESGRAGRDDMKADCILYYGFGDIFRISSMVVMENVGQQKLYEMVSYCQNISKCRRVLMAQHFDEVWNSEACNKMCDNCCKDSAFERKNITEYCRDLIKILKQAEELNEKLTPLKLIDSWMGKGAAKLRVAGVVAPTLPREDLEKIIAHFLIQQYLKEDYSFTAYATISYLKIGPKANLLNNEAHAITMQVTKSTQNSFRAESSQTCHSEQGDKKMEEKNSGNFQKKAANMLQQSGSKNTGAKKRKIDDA
Chain of 3',5'-cyclic-AMP phosphodiesterase 4B (Homo sapiens) (Q07343 whole entry, looked up): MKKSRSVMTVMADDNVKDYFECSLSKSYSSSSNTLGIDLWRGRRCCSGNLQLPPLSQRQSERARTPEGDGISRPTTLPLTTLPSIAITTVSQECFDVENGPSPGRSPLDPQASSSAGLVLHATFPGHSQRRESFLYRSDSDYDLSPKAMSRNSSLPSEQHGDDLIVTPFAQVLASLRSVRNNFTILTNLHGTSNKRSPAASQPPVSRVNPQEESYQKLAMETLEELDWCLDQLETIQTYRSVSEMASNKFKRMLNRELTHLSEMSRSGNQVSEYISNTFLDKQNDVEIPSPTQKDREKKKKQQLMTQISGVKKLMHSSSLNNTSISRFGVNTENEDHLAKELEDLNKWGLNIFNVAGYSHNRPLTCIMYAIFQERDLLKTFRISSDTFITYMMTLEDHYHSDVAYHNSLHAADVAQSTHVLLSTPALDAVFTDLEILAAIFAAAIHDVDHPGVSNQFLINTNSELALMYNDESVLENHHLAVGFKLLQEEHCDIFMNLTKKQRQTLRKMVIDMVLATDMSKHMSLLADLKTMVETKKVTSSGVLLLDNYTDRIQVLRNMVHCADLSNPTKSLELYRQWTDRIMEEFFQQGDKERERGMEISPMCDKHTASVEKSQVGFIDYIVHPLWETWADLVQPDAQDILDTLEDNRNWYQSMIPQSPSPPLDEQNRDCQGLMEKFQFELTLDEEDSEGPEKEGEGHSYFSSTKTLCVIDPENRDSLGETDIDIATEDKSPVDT
Chain of Thyrotropin-releasing hormone receptor (Homo sapiens) (P34981 whole entry, looked up): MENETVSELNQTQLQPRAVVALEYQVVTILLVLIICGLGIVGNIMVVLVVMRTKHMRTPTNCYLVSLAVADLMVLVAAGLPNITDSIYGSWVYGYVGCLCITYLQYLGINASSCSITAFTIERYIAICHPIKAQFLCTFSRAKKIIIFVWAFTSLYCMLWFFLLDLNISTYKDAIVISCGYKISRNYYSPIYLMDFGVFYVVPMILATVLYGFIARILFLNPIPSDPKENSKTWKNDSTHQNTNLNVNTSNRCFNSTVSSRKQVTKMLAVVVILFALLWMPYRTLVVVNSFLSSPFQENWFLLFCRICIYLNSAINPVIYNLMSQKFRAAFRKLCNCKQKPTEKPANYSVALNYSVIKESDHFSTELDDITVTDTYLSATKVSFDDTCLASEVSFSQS
Chain of Thyrotropin receptor (Homo sapiens) (P16473 whole entry, looked up): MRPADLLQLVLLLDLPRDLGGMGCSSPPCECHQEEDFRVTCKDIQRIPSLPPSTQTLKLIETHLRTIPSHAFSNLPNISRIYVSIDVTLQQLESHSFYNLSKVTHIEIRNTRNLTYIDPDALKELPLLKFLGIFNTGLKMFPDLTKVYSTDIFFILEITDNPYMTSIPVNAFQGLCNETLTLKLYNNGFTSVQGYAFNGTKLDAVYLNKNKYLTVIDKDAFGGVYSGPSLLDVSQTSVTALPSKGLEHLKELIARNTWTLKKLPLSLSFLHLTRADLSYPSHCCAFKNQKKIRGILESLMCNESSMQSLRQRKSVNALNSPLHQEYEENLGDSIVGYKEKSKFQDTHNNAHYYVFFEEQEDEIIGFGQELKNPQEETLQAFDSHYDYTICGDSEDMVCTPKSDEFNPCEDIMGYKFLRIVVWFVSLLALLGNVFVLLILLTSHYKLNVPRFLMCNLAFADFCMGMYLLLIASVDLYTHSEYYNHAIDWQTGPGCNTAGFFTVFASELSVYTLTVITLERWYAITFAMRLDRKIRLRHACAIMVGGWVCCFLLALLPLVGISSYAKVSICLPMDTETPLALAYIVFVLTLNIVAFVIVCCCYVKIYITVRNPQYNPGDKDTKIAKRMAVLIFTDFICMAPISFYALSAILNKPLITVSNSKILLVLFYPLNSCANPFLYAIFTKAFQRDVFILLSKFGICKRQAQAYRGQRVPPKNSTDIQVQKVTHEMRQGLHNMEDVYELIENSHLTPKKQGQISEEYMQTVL
Chain of Guanine nucleotide-binding protein G(i) subunit alpha-1 (Homo sapiens) (P63096 whole entry, looked up): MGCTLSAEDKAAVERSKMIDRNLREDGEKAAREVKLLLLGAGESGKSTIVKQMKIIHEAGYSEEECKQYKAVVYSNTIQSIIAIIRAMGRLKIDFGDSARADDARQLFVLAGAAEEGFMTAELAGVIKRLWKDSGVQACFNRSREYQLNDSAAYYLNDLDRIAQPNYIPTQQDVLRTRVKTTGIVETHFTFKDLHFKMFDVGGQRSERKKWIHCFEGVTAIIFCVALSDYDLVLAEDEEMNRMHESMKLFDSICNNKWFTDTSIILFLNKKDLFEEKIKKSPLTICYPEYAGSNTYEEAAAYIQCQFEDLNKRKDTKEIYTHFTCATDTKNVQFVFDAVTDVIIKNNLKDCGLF

Consider `N#Cc1c(-c2ccccc2)no[n+]1[O-]`, for which the Potency in assay [1] was 0.398 µM (active); in assay [3], > 46 µM (inactive); in assay [4], > 46 µM (inactive); in assay [8], 3.98 µM (active); in assay [14], 10 µM (active); in assay [15], 12.6 µM (active). The Potency in assay [16] is 14.1 µM (active); in [17], 10 µM (active); in assay [18] it was 11.2 µM (active); in [24], 5.01 µM (active). Also, the outcome in assay [2], in assay [7], in [9], in assay [10], in [11] and in assay [12] was “inactive” throughout. Further, the outcome in [13], in assay [19], in [21] and in assay [23] was “inactive” in each case. Also, the Potency entry in assay [5], in assay [6] and in assay [20] was “inactive” each time. In addition, the activation in [22] was 0.688% (inactive).
On to `COc1cccc([C@H]2Nc3ccc(S(=O)(=O)Nc4ccc(C)cc4C)cc3[C@H]3C=CC[C@H]32)c1`, for which the activity was -17.4% in assay [25], -21.2% in [27] and -27.1% in assay [28]. For the same compound, the Potency in assay [26] is 27.1 µM (active).
As for `CCc1cc2c(cc3n2CC(C)(C(=O)NC2CCC(C)CC2)N(C(C)CCc2ccco2)C3=O)s1` (stereo unspecified), the figures for the activity in [25], in assay [27] and in assay [28] were -10.7%, -6.06% and -12.3%, respectively. Besides, in assay [26], the activity change, negative = inhibition was -18.6%.
The corresponding values for `CCCCN1C(=O)c2cc(C(=O)NCCc3ccccc3Cl)nn2CC1(C)C(=O)NC1CCCC1` (stereo unspecified) are 0.497%, -0.43%, -2.62% and 0%.

For the origin of these results see PubChem BioAssay (NCATS).
